The whole screen tested about 48,000 compounds, of which about 13,000 (27%) showed an effect of 50% or more. The list shows a part of the results.
Tested on: Wolbachia pipientis
Assay: Anti-Wolbachia Cell-Based Screen
Format: functional
Design: scale not given: in the data most compounds retested in dose-response had high values
Settings: 5 µM

Row | Compound | Percent Effect [%]
1 | COc1cccc(CC(=O)N2CCCC(c3n[nH]c4nccnc34)C2)c1 (stereo not drawn) | 81.22
2 | CN(Cc1ncnn1C1Cc2ccccc2C1)C1CCS(=O)(=O)C1 (stereo not drawn) | 124.4
3 | C[C@H](NC(=O)c1cnc(-c2ccccc2)nc1O)C(N)=O | -2.731
4 | CCC[C@@H]1CN(Cc2cc(OC)c3c(c2)OCO3)C[C@H]1C(=O)O | 0.814
5 | Cc1ncc(S(C)(=O)=O)c(N2CCCCCC2)n1 | 3.738
6 | CN1C(=O)CCc2cc(NC(=O)C3CCCC3)ccc21 | -13.79
7 | O=C(c1ccc(-n2cc(Br)cn2)cc1)N1CCN(c2cnccn2)CC1 | 12.88
8 | Cc1nc(COC(=O)c2cccnc2C)no1 | 111.5
9 | CCc1nc(N2CCCC(CCOC)(C(=O)O)C2)ncc1C (stereo not drawn) | 2.702
10 | COc1ccc(C(=O)N(Cc2cnn(C)c2)C(C)C)cc1OC(F)F | 110.3
11 | O=C(NCC1CCOCC1)[C@@H]1C[C@@H]2CCN(Cc3ccco3)C[C@H]2O1.O=C(O)C(F)(F)F | -3.417
12 | NC(=O)CN1CCC(C(=O)NCCn2cc(Cl)cn2)CC1 | 2.042
13 | CC(=O)N1CCCN(C(=O)c2cnn(C(C)(C)C)c2C)CC1 | 120.5
14 | COc1ccccc1CN(Cc1cccs1)S(=O)(=O)N(C)C(C)C | -8.287
15 | NC(=O)c1noc(Cn2ccc3ccccc3c2=O)n1 | -17.09
16 | CN(C)CCCNC(=O)c1ccccc1NC(=O)c1cc(Cl)ccc1Cl | 87.51
17 | COC(=O)N1CCCC(C(=O)NCc2cc3cccc(OC)c3o2)C1 (stereo not drawn) | -3.243
18 | Cn1nccc1C(=O)N1CCN(C(=O)C2CC2)[C@@H]2CS(=O)(=O)C[C@@H]21 | 14.29
19 | Cc1cccc(N2CC[C@H]3[C@H](CO[C@@H]3CN(C)Cc3ccco3)C2)n1.O=C(O)C(F)(F)F.O=C(O)C(F)(F)F | 52.12
20 | NC(=O)c1ccc(-c2nc3c(c(=O)[nH]2)CCNC3)cc1 | -6.229
21 | N#CCCN(CCC#N)C(=O)c1cccc(N2CCNC2=O)c1 | -11.85
22 | O=C(NCC1CC1)C1CCC2(CCN(C(=O)c3ccncc3)CC2)O1.O=C(O)C(F)(F)F (stereo not drawn) | 111.8
23 | Cc1ccc2oc(CN3CCn4nc(CCC(=O)O)cc4C3)c(C)c2c1 | 5.001
24 | Cc1ccccc1-n1cnnc1SCCOCC1CCCO1 (stereo not drawn) | -11.81
25 | Cc1cccc(S(=O)(=O)N2CCCC3(CCCN3S(C)(=O)=O)C2)c1 (stereo not drawn) | 110.4
26 | Cc1nc(COC[C@@]23CCC[C@@H]2CN(CC2CCOCC2)C3)cs1.O=C(O)C(F)(F)F | 1.66
27 | Fc1cnc(N2CCOC3(CCN(Cc4ccsc4)CC3)C2)nc1.O=C(O)C(F)(F)F.O=C(O)C(F)(F)F | -10.48

Row | Compound | Percent Effect [%]
28 | c1cn(CCNc2nc(NC3CC3)nc3c2CCNCC3)nn1 | -2.29
29 | Cc1cc(C(F)(F)F)nc(C2CCN(C(=O)CO)CC2)n1 | 124.3
30 | Cn1ccnc1CN1CCC2(CC1)CN(c1ccccn1)CCO2.O=C(O)C(F)(F)F.O=C(O)C(F)(F)F | -7.538
31 | CCOc1ccc(CN2CCC3(CC2)CNC(=O)C3)cn1 | -1.206
32 | CC(CO)NC(=O)c1ccc2[nH]/c(=N\S(C)(=O)=O)sc2c1 (stereo not drawn) | 96.98
33 | CC(=O)N1CCOC(c2c(C(=O)NCCN(C)C)sc3ccccc23)C1 (stereo not drawn) | 169.5
34 | O=C(c1cncc(N2CCC3(CCCNC3)C2)n1)N1CCCC1 (stereo not drawn) | 43.3
35 | COc1ccc(NC(=O)Cn2ccc3c(=O)n(C)ccc32)cc1OC | 174.8
36 | CCOc1ccc(Cl)cc1C(C(=O)O)N1CCC(CO)CC1 (stereo not drawn) | -16.74
37 | Cc1nonc1C(=O)N1CCc2c(ncn2CCc2ccccc2)C1 | 7.043
38 | CCN(CC)S(=O)(=O)c1ccc(C(F)(F)F)cc1C#N | -8.635
39 | CC(NC(=O)C1CCN(S(N)(=O)=O)CC1)c1cccc(OC(F)F)c1 (stereo not drawn) | 6.374
40 | CCN(CC)CCn1cc(NC(=O)CNc2ccccc2OC)cn1 | 1.772
41 | COc1ccc2[nH]cc(-c3ccnc(NC4CCCC4)n3)c2c1 | 98.2
42 | CCC(C)N(Cc1cc(C)n[nH]1)Cc1ccccc1Cl (stereo not drawn) | 4.348
43 | Cc1nsc(N2CCc3sccc3C2)n1 | 15.05
44 | COc1cccc(-c2cccc(CN3C[C@@H]4CC[C@H](C3)N(C)C4=O)c2)c1 | 5.514
45 | Cn1cc(CNc2cnn(CC3CCCO3)c2)c(-c2ccncc2)n1 (stereo not drawn) | 4.968
46 | CO[C@H]1CCN(S(=O)(=O)c2cccs2)[C@H]1Cc1ccncc1 | -16.22
47 | COCCCC1(CO)CCCN(Cc2ccc(F)c(OC)c2)C1 (stereo not drawn) | -7.879
48 | Cc1cc(C(=O)NCCN2CCN(S(C)(=O)=O)CC2)no1.Cl | 11.14
49 | CCC(Nc1nc(CCN)nc2ccccc12)c1cccs1 (stereo not drawn) | 21.59
50 | Cc1nn(C)c(C)c1NC(=O)CN1CCCC1c1noc(C(C)C)n1 (stereo not drawn) | -6.278
51 | CCc1csc(C2CCCN(C(=O)c3ccc(OC)nc3)C2)n1 (stereo not drawn) | 6.728
52 | CN(Cc1ccccc1)C(=O)CS(=O)(=O)Cc1ccc(Cl)c(Cl)c1 | -2.386
53 | NC(=O)NC(=O)CCn1ccc(-c2ccccc2)n1 | -9.301

From ChEMBL document CHEMBL3988442, “University of Dundee, Small-Polar-MMV Screening Library” (2021)
